Laboratory results: PubChem BioAssay
For some of these results: Entries with a potency or affinity are not part of this list. Results filed as inconclusive are left out. The list shows a part of the results. Active and inactive are the calls of the source.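 How the source made its calls, unless noted: active means signal-lowering compounds whose fitted half-maximal concentration is at or below twice the top tested dose in every run; inconclusive means runs disagree, flat 30 to 70% inhibition, or poor curve fit; inactive means the rest.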

assay: DNA binders by acridine orange displacement, dose response, counter-screen for EWS/Fli inhibitor project, biochemical, fluorescence polarization, cherry-pick (AID 720586;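 active means fitted curve reaches a 35% signal fall AC35 below twice the sample's top valid tested dose, actives reach about 48 µM in these data; inactive means the rest, including activity in the rising direction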;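 further: lower polarization ratio signals compound binding to DNA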); conditions: salmon sperm DNA acridine orange fluorescence polarization; series mostly up to 68 µM

Structure (SMILES) | AC35
CCOc1cc2[nH]c(=S)n(Cc3ccc(C(=O)N4CCN(C)CC4)cc3)c(=O)c2cc1OCC | inactive
COC(=O)C[C@@H]1CC[C@@H]2[C@H](COc3ccc(NC(=O)c4cccc(F)c4)cc3C(=O)N2C)O1 | inactive
COc1ccc(/C=C2\SC(=S)N(CCCC(=O)NC3CCCC3)C2=O)cc1OC | inactive
Cc1ccc(C)c(S(=O)(=O)N2CCN(c3ncnc4sccc34)CC2)c1 | inactive
CC(=O)Nc1ccc(S(=O)(=O)Nc2ccc(N3CCCCC3)cc2)cc1 | inactive
COC(=O)Cc1[nH]n(-c2nc3ccccc3s2)c(=O)c1C(C)=Nc1ccc(OC)cc1 | inactive
C[C@@H]1CN([C@@H](C)CO)C(=O)c2cc(NS(=O)(=O)c3ccccc3)ccc2O[C@@H]1CN(C)Cc1ccc(C(=O)Nc2ccccc2N)cc1 | inactive
N#C[C@@H]1[C@H](c2ccc(C#Cc3cccc(F)c3)cc2)[C@@H](CO)N1C(=O)C1CCCC1 | inactive
CCC(C)Cn1c(O)cc2nn(-c3nc4ccccc4s3)c(=O)c-2c1C (stereo not given) | 48.3 µM (active)
OCCN1CCN(C(=S)c2ccc(-c3ccccc3)cc2)CC1 | inactive
C[C@H]1CN([C@@H](C)CO)C(=O)Cc2cc(NC(=O)C3CC3)ccc2O[C@H]1CN(C)S(=O)(=O)c1ccc(Cl)cc1 | inactive
COc1ccc(-c2nc3c(s2)CCc2onc(-c4ccc(OC)cc4)c2-3)cc1 | inactive
Cc1noc(C)c1NC(=O)Nc1ccc2c(c1)CC(=O)N([C@@H](C)CO)C[C@@H](C)[C@@H](CN(C)Cc1ccc(Cl)c(Cl)c1)O2 | inactive
COc1ccc(Nc2ncnc3ccc(Br)cc23)c(OC)c1 | inactive

assay: inhibitors of CMV-promoter luciferase reporter, dose response, counter-screen for Pax8 inhibitor project, cell-based, HEK293, luminescence, dry powder (AID 743020); conditions: SteadyGlo luminescence, 24 h; series mostly up to 35 µM;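 further: HEK293 cells stably expressing the CMV luciferase reporter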

Structure (SMILES) | outcome
CCOc1ccc(C(=O)C(CCC(CN(C)C)C(=O)c2ccc(OCC)cc2)CN(C)C)cc1 (stereo not given) | inactive
COc1ccc(F)cc1-c1cc(NC=O)c2ncc(-c3cc(OC)c(OC)c(OC)c3)n2c1 | inactive
Cc1ccc(-c2csc3ncnc(Sc4nnc(CN5CCCCCC5=O)o4)c23)cc1 | inactive
N#Cc1ccc(-c2ccc(C3[C@@H]4CN(C(=O)C5CC5)C[C@H]3N4)cc2)cc1 (stereo not given in full) | inactive
Nc1nc(=S)c2[nH]cnc2[nH]1 | inactive
CCOc1ccc(NC(=O)Nc2cc(OCC(F)(F)F)cc(OCC(F)(F)F)c2)cc1 | inactive
CCOC(=O)Nc1ccc2c(c1)N(C(=O)CCN(CC)CC)c1ccccc1S2=O (stereo not given) | inactive
Cn1c(CCN2CCCC2)nc2cc(NS(=O)(=O)c3ccccc3)ccc21 | inactive
Cn1ncc2c(O/N=C(\N)c3ccc(C(F)(F)F)cc3)ncnc21 | inactive
Cc1cccc(N(Cc2cc(=O)[nH]c3ccccc23)C(=O)CCl)c1 | inactive
Cc1ccc(Cl)cc1N1CCN(C(=O)c2noc(C)c2[N+](=O)[O-])CC1 | inactive
O=C(CCl)N(Cc1ccccc1)c1ccccc1 | inactive
O=C(NCc1cc(C(F)(F)F)ccc1Cl)c1cccc2c1C(=O)c1ccc(N3CCC(N4CCCCC4)CC3)cc1S2(=O)=O | inactive
O=C(Nc1ccccc1)NN(C(=O)CCl)c1ccccc1 | inactive
Cc1cnc(NC(=O)c2ccc3c(c2)OCCO3)s1 | inactive
Cc1ccc(NC(=O)CN(C)C(=O)Cn2ncc(Cl)c(Cl)c2=O)cc1 | inactive
O=C(NC12CC3CC(CC(C3)C1)C2)c1ccc([N+](=O)[O-])o1 | inactive
COc1ccccc1C(=O)Nc1nc2ccccc2[nH]1 | inactive
CCOC(=O)c1c(C)[nH]c2c1-c1ccccc1C(=O)C2=O | inactive
O=C(NC1CCCCC1)C(c1cccnc1)N(C(=O)CCl)c1ccc(F)cc1 (stereo not given) | inactive
COc1cccc2c1C(=O)c1c(O)c3c(c(O)c1C2=O)CC(O)(C(=O)CO)CC3OC1CC(N(C)C)C(O)C(C)O1 (stereo not given) | inactive
C(=Cc1cnc2ccccc2n1)c1ccc2c(c1)OCO2 | inactive
COCCn1c(C)cc(C2=NNC(=NC3CC3)SC2)c1C | inactive
COC(=O)[C@]12CCCCC=C1N(Cc1ccc(Cl)cc1Cl)C(=O)[C@H](CC(=O)N1CCN(C(=O)c3ccco3)CC1)C2 | inactive
O=C(Nc1ccc(N2CCN(C(=O)c3ccccc3)CC2)cc1)c1ccc([N+](=O)[O-])o1 | inactive
S=c1sc2c(Cl)ncnc2n1-c1ccccc1 | inactive
